Measured values taken from the supplement of paper PMC8728848.
About 410 targets per protein were measured; listed, in parts, are those with the strongest signals and a random draw of the rest.

Key:
Assay in all cases: glycan array binding signal (z-score within array); higher = stronger binding
Conditions in all cases: glycan notation: IUPAC condensed, linker removed
[1] = molecular target: Fuc(a1-2)Gal(b1-3)GalNAc(a1-3)[Fuc(a1-2)]Gal(b1-4)GlcNAc
Summary of the method: (§1)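 Columns mapping to the same glycan were averaged after glycan names were converted to IUPAC-condensed notation. The data come from 3228 arrays in the Consortium for Functional Glycomics database, limited to those with an available protein sequence. Binding is reported as a within-array Z-score averaged across arrays of one protein sequence and across linkers.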

[2] = molecular target: Fuc(a1-2)Gal(b1-4)GlcNAc(b1-2)Man(a1-3)[Fuc(a1-2)Gal(b1-4)GlcNAc(b1-2)Man(a1-6)]Man(b1-4)GlcNAc(b1-4)[Fuc(a1-6)]GlcNAc
Summary of the method: as §1

[3] = molecular target: Fuc(a1-2)Gal(b1-4)[Fuc(a1-3)]GlcNAc(b1-2)Man(a1-3)[Fuc(a1-2)Gal(b1-4)[Fuc(a1-3)]GlcNAc(b1-2)Man(a1-6)]Man(b1-4)GlcNAc(b1-4)[Fuc(a1-6)]GlcNAc
Summary of the method: as §1

[4] = molecular target: Fuc(a1-2)Gal(b1-4)[Fuc(a1-3)]GlcNAc(b1-3)Gal(b1-4)[Fuc(a1-3)]GlcNAc
Summary of the method: as §1

[5] = molecular target: Fuc(a1-2)Gal(b1-4)[Fuc(a1-3)]GlcNAc(b1-3)Gal(b1-4)[Fuc(a1-3)]GlcNAc(b1-3)Gal(b1-4)[Fuc(a1-3)]GlcNAc
Summary of the method: as §1

[6] = molecular target: Fuc(a1-2)Gal(b1-4)[Fuc(a1-3)]GlcNAc(b1-3)[Neu5Ac(a2-6)Gal(b1-4)GlcNAc(b1-6)]Gal(b1-4)Glc
Summary of the method: as §1

Fuc(a1-2)[Gal(a1-3)]Gal = molecular target: Fuc(a1-2)[Gal(a1-3)]Gal
Summary of the method: as §1

[7] = molecular target: Fuc(a1-2)[Gal(a1-3)]Gal(b1-3)GlcNAc
Summary of the method: as §1

[8] = molecular target: Fuc(a1-2)[Gal(a1-3)]Gal(b1-3)GlcNAc(b1-3)GalNAc
Summary of the method: as §1

[9] = molecular target: Fuc(a1-2)[Gal(a1-3)]Gal(b1-4)[Fuc(a1-3)]GlcNAc(b1-3)GalNAc
Summary of the method: as §1

[10] = molecular target: Fuc(a1-2)[GalNAc(a1-3)]Gal(b1-3)GalNAc(a1-3)[Fuc(a1-2)]Gal(b1-4)GlcNAc
Summary of the method: as §1

[11] = molecular target: Fuc(a1-2)[GalNAc(a1-3)]Gal(b1-3)GlcNAc
Summary of the method: as §1

[12] = molecular target: Fuc(a1-2)[GalNAc(a1-3)]Gal(b1-4)GlcNAc(b1-3)Gal(b1-4)GlcNAc(b1-3)Gal(b1-4)GlcNAc
Summary of the method: as §1

[13] = molecular target: Fuc(a1-2)[GalNAc(a1-3)]Gal(b1-4)GlcNAc(b1-3)[Fuc(a1-2)[GalNAc(a1-3)]Gal(b1-4)GlcNAc(b1-6)]GalNAc
Summary of the method: as §1

[14] = molecular target: Fuc(a1-3)[Gal(b1-4)]GlcNAc(b1-3)Gal(b1-3)[Fuc(a1-4)]GlcNAc
Summary of the method: as §1

[15] = molecular target: Fuc(a1-3)[Gal(b1-4)]GlcNAc(b1-3)Gal(b1-4)[Fuc(a1-3)]GlcNAc
Summary of the method: as §1

[16] = molecular target: Fuc(a1-3)[Gal(b1-4)]GlcNAc(b1-3)Gal(b1-4)[Fuc(a1-3)]GlcNAc(b1-3)Gal(b1-4)[Fuc(a1-3)]GlcNAc
Summary of the method: as §1

[17] = molecular target: Fuc(a1-3)[Gal3S(b1-4)]GlcNAc6S
Summary of the method: as §1

[18] = molecular target: Fuc(a1-3)[GalNAc(b1-4)]GlcNAc6S
Summary of the method: as §1

Gal(a1-3)Gal(b1-4)Glc = molecular target: Gal(a1-3)Gal(b1-4)Glc
Summary of the method: as §1

[19] = molecular target: Gal(a1-3)Gal(b1-4)[Fuc(a1-3)]GlcNAc(b1-2)Man(a1-3)[Gal(a1-3)Gal(b1-4)[Fuc(a1-3)]GlcNAc(b1-2)Man(a1-6)]Man(b1-4)GlcNAc(b1-4)GlcNAc
Summary of the method: as §1

[20] = molecular target: Gal(a1-4)Gal(b1-3)GlcNAc(b1-2)Man(a1-3)[Gal(a1-4)Gal(b1-3)GlcNAc(b1-2)Man(a1-6)]Man(b1-4)GlcNAc(b1-4)GlcNAc
Summary of the method: as §1

[21] = molecular target: Gal(b1-3)GlcNAc(b1-3)Gal(b1-3)GlcNAc
Summary of the method: as §1

[22] = molecular target: Gal(b1-3)[Fuc(a1-4)]GlcNAc(b1-3)Gal(b1-3)[Fuc(a1-4)]GlcNAc
Summary of the method: as §1

[23] = molecular target: Gal(b1-4)GlcNAc(b1-2)[Gal(b1-4)GlcNAc(b1-6)]Man(a1-6)[GlcNAc(b1-4)][Gal(b1-4)GlcNAc(b1-2)Man(a1-3)]Man(b1-4)GlcNAc(b1-4)GlcNAc
Summary of the method: as §1

[24] = molecular target: Gal(b1-4)GlcNAc(b1-3)Gal(b1-4)GlcNAc(b1-2)[Gal(b1-4)GlcNAc(b1-3)Gal(b1-4)GlcNAc(b1-6)]Man(a1-6)[Gal(b1-4)GlcNAc(b1-3)Gal(b1-4)GlcNAc(b1-2)Man(a1-3)]Man(b1-4)GlcNAc(b1-4)GlcNAc
Summary of the method: as §1

[25] = molecular target: Gal(b1-4)GlcNAc(b1-3)Gal(b1-4)GlcNAc(b1-3)Gal(b1-4)GlcNAc(b1-2)Man(a1-3)[Gal(b1-4)GlcNAc(b1-3)Gal(b1-4)GlcNAc(b1-3)Gal(b1-4)GlcNAc(b1-2)Man(a1-6)]Man(b1-4)GlcNAc(b1-4)[Fuc(a1-6)]GlcNAc
Summary of the method: as §1

B1: DC-Sign (Homo sapiens), Q9NNX6 (protein)
chain: MSDSKEPRLQQLGLLEEEQLRGLGFRQTRGYKSLAGCLGHGPLVLQLLSFTLLAGLLVQVSKVPSSISQEQSRQDAIYQNLTQLKAAVGELSEKSKLQEIYQELTQLKAAVGELPEKSKLQEIYQELTRLKAAVGELPEKSKLQEIYQELTWLKAAVGELPEKSKMQEIYQELTRLKAAVGELPEKSKQQEIYQELTRLKAAVGELPEKSKQQEIYQELTRLKAAVGELPEKSKQQEIYQELTQLKAAVERLCHPCPWEWTFFQGNCYFMSNSQRNWHDSITACKEVGAQLVVIKSAEEQNFLQLQSSRSNRFTWMGLSDLNQEGTWQWVDGSPLLPSFKQYWNRGEPNNVGEEDCAEFSGNGWNDDKCNLAKFWICKKSAASCSRDEEQFLSPAPATPNPPPA
glycan array binding signal (z-score) [1]: -0.14 | glycan array binding signal (z-score) [2]: -0.182 | glycan array binding signal (z-score) [3]: 9.49 | glycan array binding signal (z-score) [4]: 12.6 | glycan array binding signal (z-score) [5]: 6.53 | glycan array binding signal (z-score) [6]: -0.045 | glycan array binding signal (z-score) (Fuc(a1-2)[Gal(a1-3)]Gal): 0.684 | glycan array binding signal (z-score) [7]: -0.126 | glycan array binding signal (z-score) [8]: -0.189 | glycan array binding signal (z-score) [9]: -0.164 | glycan array binding signal (z-score) [10]: -0.193 | glycan array binding signal (z-score) [11]: -0.122 | glycan array binding signal (z-score) [12]: -0.15 | glycan array binding signal (z-score) [13]: -0.189 | glycan array binding signal (z-score) [14]: 5.28 | glycan array binding signal (z-score) [15]: 2.48 | glycan array binding signal (z-score) [16]: 8.36 | glycan array binding signal (z-score) [17]: -0.13 | glycan array binding signal (z-score) [18]: 1.43 | glycan array binding signal (z-score) (Gal(a1-3)Gal(b1-4)Glc): -0.198 | glycan array binding signal (z-score) [19]: -0.165 | glycan array binding signal (z-score) [20]: -0.131 | glycan array binding signal (z-score) [21]: -0.156 | glycan array binding signal (z-score) [22]: 2.51 | glycan array binding signal (z-score) [23]: -0.187 | glycan array binding signal (z-score) [24]: 0.026 | glycan array binding signal (z-score) [25]: -0.137
